Active and inactive are the calls of the source.
How the values were obtained:
[1] = small molecules captured by biotinylated probe aFSTL3 – biochemical, small-molecule microarray, fluorescence 635/667, stem cell growth factor project, primary screen (AID 1064); details: higher = more signal;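 further: measures binding of the biotinylated anti-FSTL3 antibody to printed compounds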
[2] = binders from COS7 lysate, DM2A8 probe, primary screen, torsin A project, cell lysate, small-molecule microarray, fluorescence 635/667 (AID 1065); details: higher = more signal, COS7 lysate expressing mutant human TOR1A
[3] = small molecules captured by biotinylated probe aFGF2 – biochemical, small-molecule microarray, fluorescence 635/667, stem cell growth factor project, primary screen (AID 1067); details: higher = more signal;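 further: measures binding of biotinylated aFGF2 protein to printed compounds on slides; z-score merges feature fluorescence and signal-to-noise across triplicate slides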
[4] = small molecules captured by biotinylated probe aFGF10 – biochemical, small-molecule microarray, fluorescence 635/667, stem cell growth factor project, primary screen (AID 1071); details: higher = more signal;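 further: score merges 667 nm spot intensity and signal to noise from triplicate slides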
[5] = target: Neurogenic locus notch homolog protein 2 (Homo sapiens) (UniProt Q04721); test: small molecules binding Notch2 protein – biochemical, small-molecule microarray, 635 nm fluorescence, stem cell growth factors, primary screen (AID 1073); details: higher = more signal
Sequence of Neurogenic locus notch homolog protein 2 (Homo sapiens) (Q04721 whole entry, looked up, canonical isoform): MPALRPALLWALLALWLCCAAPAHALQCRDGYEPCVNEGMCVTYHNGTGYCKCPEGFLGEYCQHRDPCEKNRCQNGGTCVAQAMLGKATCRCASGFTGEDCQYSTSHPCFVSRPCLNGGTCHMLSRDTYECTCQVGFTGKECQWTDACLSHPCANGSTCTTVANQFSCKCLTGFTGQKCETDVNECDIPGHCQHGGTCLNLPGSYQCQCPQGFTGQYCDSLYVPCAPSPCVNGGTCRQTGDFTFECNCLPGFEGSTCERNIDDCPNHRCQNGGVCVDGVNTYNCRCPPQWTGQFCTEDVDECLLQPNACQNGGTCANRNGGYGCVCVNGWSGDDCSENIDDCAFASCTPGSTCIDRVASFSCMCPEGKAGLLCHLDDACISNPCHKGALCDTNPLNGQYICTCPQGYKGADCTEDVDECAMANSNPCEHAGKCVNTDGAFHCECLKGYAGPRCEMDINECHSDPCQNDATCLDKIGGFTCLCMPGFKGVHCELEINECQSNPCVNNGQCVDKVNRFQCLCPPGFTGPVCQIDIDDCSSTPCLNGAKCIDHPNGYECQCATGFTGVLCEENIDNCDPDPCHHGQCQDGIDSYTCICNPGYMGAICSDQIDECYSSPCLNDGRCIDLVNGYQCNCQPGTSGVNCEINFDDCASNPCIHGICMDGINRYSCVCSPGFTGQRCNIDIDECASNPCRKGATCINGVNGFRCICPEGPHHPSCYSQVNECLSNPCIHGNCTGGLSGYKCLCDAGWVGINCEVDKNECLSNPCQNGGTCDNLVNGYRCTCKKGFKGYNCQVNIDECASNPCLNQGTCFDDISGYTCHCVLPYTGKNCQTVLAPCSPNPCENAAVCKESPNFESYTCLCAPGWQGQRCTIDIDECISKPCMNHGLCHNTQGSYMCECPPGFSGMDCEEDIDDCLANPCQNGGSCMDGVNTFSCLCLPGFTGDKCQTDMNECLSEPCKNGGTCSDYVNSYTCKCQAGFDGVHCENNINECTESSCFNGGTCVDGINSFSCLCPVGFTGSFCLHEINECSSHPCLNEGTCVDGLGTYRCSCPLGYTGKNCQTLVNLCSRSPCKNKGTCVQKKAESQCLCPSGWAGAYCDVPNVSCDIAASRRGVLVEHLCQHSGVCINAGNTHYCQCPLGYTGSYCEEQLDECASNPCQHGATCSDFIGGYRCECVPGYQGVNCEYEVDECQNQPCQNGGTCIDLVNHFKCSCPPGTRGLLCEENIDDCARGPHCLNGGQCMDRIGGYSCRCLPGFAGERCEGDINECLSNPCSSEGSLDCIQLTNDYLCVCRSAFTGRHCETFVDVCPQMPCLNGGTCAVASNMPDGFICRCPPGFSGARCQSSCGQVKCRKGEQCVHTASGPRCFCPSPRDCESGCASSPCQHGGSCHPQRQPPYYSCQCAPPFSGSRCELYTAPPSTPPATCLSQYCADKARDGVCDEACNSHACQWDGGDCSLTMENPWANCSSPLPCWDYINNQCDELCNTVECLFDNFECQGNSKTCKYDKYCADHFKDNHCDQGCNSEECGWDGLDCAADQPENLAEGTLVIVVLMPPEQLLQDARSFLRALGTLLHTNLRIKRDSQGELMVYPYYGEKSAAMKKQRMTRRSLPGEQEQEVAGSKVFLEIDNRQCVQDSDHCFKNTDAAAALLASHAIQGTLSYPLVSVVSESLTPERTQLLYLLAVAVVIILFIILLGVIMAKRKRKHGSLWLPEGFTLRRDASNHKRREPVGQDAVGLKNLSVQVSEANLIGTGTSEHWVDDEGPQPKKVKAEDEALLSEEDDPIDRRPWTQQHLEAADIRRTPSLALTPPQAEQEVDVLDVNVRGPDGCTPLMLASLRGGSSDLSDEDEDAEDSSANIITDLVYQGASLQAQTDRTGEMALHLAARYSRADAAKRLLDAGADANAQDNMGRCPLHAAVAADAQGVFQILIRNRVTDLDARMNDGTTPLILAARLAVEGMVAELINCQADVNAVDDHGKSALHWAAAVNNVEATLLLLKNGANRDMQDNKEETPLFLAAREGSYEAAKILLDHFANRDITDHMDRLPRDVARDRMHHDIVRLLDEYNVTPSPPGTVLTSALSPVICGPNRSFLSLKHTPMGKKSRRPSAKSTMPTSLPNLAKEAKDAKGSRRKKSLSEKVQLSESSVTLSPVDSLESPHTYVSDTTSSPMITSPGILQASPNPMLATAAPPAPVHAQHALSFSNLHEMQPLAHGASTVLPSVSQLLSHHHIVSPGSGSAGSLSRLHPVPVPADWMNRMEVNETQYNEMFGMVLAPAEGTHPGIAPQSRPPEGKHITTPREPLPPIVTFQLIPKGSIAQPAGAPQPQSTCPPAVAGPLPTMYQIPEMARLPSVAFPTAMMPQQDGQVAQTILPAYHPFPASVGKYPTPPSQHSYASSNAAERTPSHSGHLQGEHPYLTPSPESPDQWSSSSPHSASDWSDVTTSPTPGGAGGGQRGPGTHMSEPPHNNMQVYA

[6] = target: Pro-neuregulin-1, membrane-bound isoform (Homo sapiens) (UniProt Q02297); test: small molecules binding neuregulin-1 protein – biochemical, small-molecule microarray, fluorescence 635/667, psychiatric disease protein project, primary screen (AID 1075); details: NRG1 binding, 635 nm fluorescence, higher = more signal;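 further: score combines 667 nm spot fluorescence with signal to noise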
Sequence of Pro-neuregulin-1, membrane-bound isoform (Homo sapiens) (Q02297 whole entry, looked up, the tested form may be a part, canonical isoform): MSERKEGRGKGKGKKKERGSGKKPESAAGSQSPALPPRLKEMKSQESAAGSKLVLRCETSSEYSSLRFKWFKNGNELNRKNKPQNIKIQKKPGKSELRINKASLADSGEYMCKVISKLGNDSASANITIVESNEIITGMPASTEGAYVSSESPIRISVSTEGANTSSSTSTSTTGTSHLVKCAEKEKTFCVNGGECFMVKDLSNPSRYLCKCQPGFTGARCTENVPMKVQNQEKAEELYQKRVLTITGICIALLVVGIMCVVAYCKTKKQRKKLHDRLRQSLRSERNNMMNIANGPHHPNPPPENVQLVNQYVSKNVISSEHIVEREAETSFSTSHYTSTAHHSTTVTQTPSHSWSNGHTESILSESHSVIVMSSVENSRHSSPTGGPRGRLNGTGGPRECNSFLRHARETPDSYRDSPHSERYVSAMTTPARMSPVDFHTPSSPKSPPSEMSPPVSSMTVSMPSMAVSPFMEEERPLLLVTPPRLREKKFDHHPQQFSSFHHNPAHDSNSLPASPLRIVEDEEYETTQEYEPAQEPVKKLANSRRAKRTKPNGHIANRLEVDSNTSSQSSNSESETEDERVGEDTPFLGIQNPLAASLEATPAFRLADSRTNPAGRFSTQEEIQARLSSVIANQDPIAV

[7] = tested on: Neuregulin-1 EGF-like domain; test: small molecules binding NRG1 EGF domain – biochemical, small-molecule microarray, 635 nm fluorescence, primary screen (AID 1081); details: higher = more signal;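 further: binding of the protein to compounds printed on small-molecule microarray slides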
[8] = FRG1 expression reporter modulators in myotubes – cell-based, C2C12 myotubes, firefly/Renilla luciferase, luminescence, FRG1 inhibition for FSHD, primary screen (AID 1084); details: FRG1 promoter luciferase, higher = more signal, called active from +8 up or from −8 down
[9] = small molecules captured by biotinylated probe aFST – biochemical, small-molecule microarray, fluorescence 635/667, stem cell growth factor project, primary screen (AID 1086); details: higher = more signal;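 further: score merges 667 nm fluorescence with signal-to-noise of each printed compound spot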
[10] = binders of probe aHhip on microarray, primary screen, stem cell growth factor project, biochemical, small-molecule microarray, fluorescence 635/667 (AID 1087); details: higher = more signal;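 further: score merges spot fluorescence at 667nm with spot signal to noise ratio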

With COCCCNC(=O)[C@@]1(CCC(=O)OC(C)(C)C)N=C(c2ccc(OCCCO)cc2)O[C@H]1c1ccccc1CN=[N+]=[N-] as the compound, how does the composite z-score [1] read?
The composite z-score was -0.073.

What about the composite z-score [2] of the same compound?
Its composite z-score is -0.158.

What about the composite z-score [3] of the same compound?
Its composite z-score is -0.0724.

What about the composite z-score [4] of the same compound?
The composite z-score was 0.527.

And the composite z-score [5]?
The composite z-score was 1.67.

What about the composite z-score [6] of the same compound?
The composite z-score was 1.59.

And the composite z-score [7]?
Its composite z-score is 1.27.

And the z-score [8]?
Its z-score is 2.42 (inactive).

What about the composite z-score [9] of the same compound?
Its composite z-score is 1.53.

What about the composite z-score [10] of the same compound?
Its composite z-score is 0.238.

Which composite z-score [1] does the source give for CCCN1C(=O)[C@]2(COC(c3ccc(OCCCO)cc3)=N2)Cc2ccccc21 here?
The composite z-score was 0.955.

And the composite z-score [2]?
The composite z-score was 0.325.

And the composite z-score [3]?
The composite z-score was 0.0092.

What about the composite z-score [4] of the same compound?
Its composite z-score is 0.251.

What about the composite z-score [5] of the same compound?
Its composite z-score is 0.419.

And the composite z-score [6]?
Its composite z-score is 1.41.

And the composite z-score [7]?
The composite z-score was 1.18.

And the z-score [8]?
The z-score was -0.0593 (inactive).

What about the composite z-score [9] of the same compound?
The composite z-score was 0.486.

What about the composite z-score [10] of the same compound?
Its composite z-score is 0.0044.

Which results are given for CCCCCN1CC=CC23O[C@@H]4C=CCOC(=O)[C@@H]4[C@H]2C(=O)N(CCCO)[C@@H]3C1=O (stereo not given in full)?
composite z-score [1]: -0.295; composite z-score [2]: 0.777; composite z-score [3]: -0.195; composite z-score [4]: -0.549; composite z-score [5]: -0.661; composite z-score [6]: 2.05; composite z-score [7]: 1.27; z-score [8]: -0.482 (inactive); composite z-score [9]: -0.643; composite z-score [10]: -0.236

With CCCCC(CC)C(O)C1C=CC2C(=O)N(c3ccccc3)C(=O)C2N1Nc1ccccc1 (stereo not given) as the compound, how does the composite z-score [1] read?
The composite z-score was 0.0807.

What about the composite z-score [2] of the same compound?
Its composite z-score is 0.34.

And the composite z-score [3]?
The composite z-score was 0.0472.

And the composite z-score [4]?
Its composite z-score is 0.698.

And the composite z-score [5]?
The composite z-score was 1.46.

And the composite z-score [6]?
The composite z-score was 0.796.

What about the composite z-score [7] of the same compound?
The composite z-score was 1.06.

What about the z-score [8] of the same compound?
Its z-score is -0.274 (inactive).

What about the composite z-score [9] of the same compound?
The composite z-score was 1.1.

What about the composite z-score [10] of the same compound?
The composite z-score was -0.0618.

With CCOC(=O)C[C@H]1[C@H](OC(=O)c2ccccc2-c2ccccc2)[C@@H](NC(=O)Cc2ccc(OC)cc2)c2cc(OCCCO)ccc2N1C(=O)c1ccccc1 as the compound, how does the composite z-score [1] read?
The composite z-score was -0.0656.

What about the composite z-score [2] of the same compound?
Its composite z-score is 0.629.

What about the composite z-score [3] of the same compound?
Its composite z-score is -0.0942.

What about the composite z-score [4] of the same compound?
Its composite z-score is 0.321.

What about the composite z-score [5] of the same compound?
The composite z-score was 0.125.

What about the composite z-score [6] of the same compound?
The composite z-score was -0.299.

And the composite z-score [7]?
Its composite z-score is -0.537.

And the z-score [8]?
Its z-score is -0.735 (inactive).

And the composite z-score [9]?
The composite z-score was 0.369.

And the composite z-score [10]?
The composite z-score was -0.0645.

For CO[C@H]1O[C@H](CO)[C@@H](OC(=O)Nc2ccc(Oc3ccccc3)cc2)[C@H](OC(=O)Nc2ccccc2)[C@H]1OC(=O)Nc1ccccc1, which composite z-score [1] is on record?
Its composite z-score is 0.096.

And the composite z-score [2]?
The composite z-score was 0.95.

And the composite z-score [3]?
The composite z-score was 0.0732.

And the composite z-score [4]?
Its composite z-score is 1.16.

And the composite z-score [5]?
Its composite z-score is 1.48.

What about the composite z-score [6] of the same compound?
The composite z-score was 1.3.

What about the composite z-score [7] of the same compound?
The composite z-score was 1.39.

And the z-score [8]?
Its z-score is 0.119 (inactive).

What about the composite z-score [9] of the same compound?
The composite z-score was 0.446.

What about the composite z-score [10] of the same compound?
The composite z-score was -0.0346.

For CN1C(=O)C2C=CC(C(O)c3ccccn3)N(Nc3ccccc3)C2C1=O (stereo not given), which composite z-score [1] is on record?
The composite z-score was -0.0437.

What about the composite z-score [2] of the same compound?
Its composite z-score is 1.11.

And the composite z-score [3]?
Its composite z-score is -0.0985.

What about the composite z-score [4] of the same compound?
Its composite z-score is 0.479.

What about the composite z-score [5] of the same compound?
Its composite z-score is 0.766.

What about the composite z-score [6] of the same compound?
The composite z-score was 0.838.

And the composite z-score [7]?
The composite z-score was 0.684.

What about the z-score [8] of the same compound?
The z-score was 0.595 (inactive).

What about the composite z-score [9] of the same compound?
The composite z-score was 0.113.

What about the composite z-score [10] of the same compound?
Its composite z-score is 0.176.

Which composite z-score [1] does the source give for COc1ccc([Si](C)(C)[C@H]2[C@H](CCn3cc([C@H](O)c4ccccc4)nn3)O[C@@]3(C(=O)N(Cc4cccc(N5CCC5=O)c4)c4ccccc43)[C@@H]2C)cc1 here?
Its composite z-score is 0.386.

And the composite z-score [2]?
The composite z-score was 0.238.

What about the composite z-score [3] of the same compound?
Its composite z-score is -0.0894.

What about the composite z-score [4] of the same compound?
The composite z-score was 0.164.

And the composite z-score [5]?
Its composite z-score is -0.404.

And the composite z-score [6]?
The composite z-score was -0.0001.

And the composite z-score [7]?
Its composite z-score is 0.557.

What about the z-score [8] of the same compound?
The z-score was -1.99 (inactive).

What about the composite z-score [9] of the same compound?
The composite z-score was -0.0509.

What about the composite z-score [10] of the same compound?
Its composite z-score is -0.191.

Reference: PubChem BioAssay
